Data on 25 molecules can be found in PubChem BioAssay (NCI).

This is part of a sample that, as a whole, favours compounds with a hit. Of some 83,000 tested, about 20% had one in any assay.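 48-hour exposure, single concentration, 96-well plates; percent growth endpoint where 0 means no net growth. Active: below 10.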 Activity calls are given as the source filed them.

The test system of the assay is MDA-MB-468 breast. Briefly: NCI-60 one-dose screen, 48 h (100 = growth as untreated, 0 = no growth, -100 = all killed). As to conditions: 10 µM unless noted.
Take `O=C1/C(=C\c2ccc[nH]2)c2ccccc2N1c1ccccc1`: the growth was 0.806% (active).
For `CC[C@]12C=CCN3CC[C@@]4(c5ccc(OC)cc5N(C)[C@H]4[C@@](O)(C(=O)OC)[C@@H]1OC(=O)CCC(=O)N[C@H](Cc1c[nH]c4ccccc14)C(=O)OC)[C@@H]32` the value was -42.6% [100 µM] (active).
For `Cc1c(-c2cnc3ccc(Cl)cc3c2C(=O)O)nnn1-c1ccc(Cl)cc1` the value was 110% (inactive); for `COc1ccc(C(C)=O)c(OC)c1`, 97.7% (inactive); for `ICCC(c1ccccc1)(c1ccccc1)c1ccccc1`, 22.6% (inactive).
The figure for `CC[C@H]1OC(=O)[C@H](C)[C@@H](O[C@H]2C[C@@](C)(OC)[C@@H](O)[C@H](C)O2)[C@H](C)[C@@H](O[C@@H]2O[C@H](C)C[C@H](N(C)C)[C@H]2O)[C@](C)(OC)C/C(C)=C2/O[C@@]1(C)C=C2C` is -73.7% (active); for `CC(Br)C(Br)c1cc2c(cc1Br)OCO2` (stereo not given) it is 96.8% (inactive); for `CCCCCCCCCCCCCCCCNC(=O)OC(C)C` it is 36.1% (inactive).
With `C#Cc1cccc(NC(=O)c2ccccc2NC(=O)C=C)c1`, the growth was 70.9% [8.25 µM] (inactive).
For `COc1ccc2nc3cc(Cl)ccc3c(NCCNCC(O)CO)c2c1` (stereo not given) the value was -8.61% (active); for `N=C(N)c1ccc(-c2ccc(-c3cccs3)s2)cc1F`, -77.4% (active).
Take `COc1ccc(Cl)cc1NC(=O)c1cc2c([nH]1)-c1nc(N)sc1CCC2`: the growth was 103% (inactive).
The figure for `CCOc1ccc(C(C)=O)cc1NC(=O)c1cccc(-c2nnn(CC)n2)c1` is 17.5% (inactive); for `CCC(C)(CC)c1ccc(O)c(C)c1` it is 101% (inactive); for `Cc1ccc2c(c1)Sc1c(ccc3ccccc13)N2` it is 86.6% (inactive).
The figure for `N#CC1=C(N)Oc2c(ccc3ccccc23)C1c1ccccc1Cl` (stereo not given) is 8.77% (active).
For `CCOC(=O)c1c(C(=O)OCC)c2cc(-c3ccn4c(C(=O)c5ccccc5)c(C(=O)OCC)c(C(=O)OCC)c4c3)ccn2c1C(=O)c1ccccc1` the value was 106% (inactive); for `COc1cnc2c(c1)C(=O)c1c-2n(CCCCl)c(=O)c2ccncc12`, 34.1% (inactive).
`Cc1cc(=O)[nH]c(N/N=C/c2ccccc2O)n1`: the growth was 58.1% (inactive).
On to `C#CCn1cc(C=C2C(=O)N(C)C(=O)N(C)C2=O)c2cc(Cl)ccc21`, for which the growth is 103% (inactive).
For `CCCCOC(=O)c1ccc(NC(=O)CCl)cc1` the value was 50% (inactive); for `O=NN(CCCl)C(=O)NCc1ccc(-c2ccc(CNC(=O)N(CCCl)N=O)cc2)cc1`, 101% (inactive).
With `CN(C)c1ccc2oc(=O)c3ccccc3c2c1`, the growth was 78.3% (inactive).
The figure for `O=C(/C(Br)=C/c1ccccc1)c1ccccc1` is -31.9% (active); for `Nc1cc(C(F)(F)F)c(-c2cc(N3CCOCC3)nc(N3CCOCC3)n2)cn1` it is -51.6% (active).
